Laboratory results taken from PubChem BioAssay AID2685 (National Center for Advancing Translational Sciences (NCATS), 2010).
Screen size: about 320,000 compounds; about 2,100 (0.66%) were called active. Not shown: some 53% with an inconclusive outcome. Calls follow the shape of the dose curve; as a rule, active = well fitted inhibition curve with a large enough effect in the signal ratio, with a control signal flat (not every such curve was filed as active); inconclusive = small, poorly fitted or top-dose-only effect, or effect the other way, or a change in a side signal; inactive = flat fitted curve, though single readings scatter; the % refers to the signal ratio. The list comes from a sample in which actives are over-represented; it also holds similar structures and randomly drawn compounds.

Test: qHTS Assay for Lipid Storage Modulators in Drosophila S3 Cells;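 as to cell number change: cells counted by Cell Tracker Red CMTPX staining in the red channel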
Settings: BODIPY lipid droplet fluorescence, 18-24 h, cells fed with added oleic acid; cell number change: measured here: cell count max response; series mostly up to 46.1 µM
Procedure, shortened: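 Laser-scanning cytometry quantifies lipid droplet accumulation (500–530 nm total intensity; droplet/cell object ratio) in oleic acid-fed (400 uM added) Drosophila S3 cells treated with a concentration series. 20 uM Triacsin C defined 100% inhibition.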
Potency is read from the fitted curve at half-maximal effect.

Structure (SMILES)	Potency	cell number change [%]
COc1ccc(C(=O)Nc2cc(OC)nc(OC)n2)cc1	inactive	-3.14
CC1(C)CC2CC(C)(CN2C(=O)COC(=O)c2ccc(Cl)c(N)c2)C1 (centres undefined)	inactive	7.11
O=S(=O)(Nc1ccc(-c2nc3ccccc3o2)cc1)c1ccccc1	inactive	-16.6
N/C(=N\OC(=O)c1cccnc1)c1ccccc1Cl	inactive	-1.5
COc1ccc(/C=C2/SC(=S)N(CCC(=O)O)C2=O)cc1	inactive	-16.6
CC1CCCCN1C(=O)CSc1nnc2c(n1)[nH]c1ccc(F)cc12 (centres undefined)	inactive	8.7
Nc1nc(SCc2nnc(SCC(=O)O)n2-c2ccccc2)nc2sc3c(c12)CCCC3	23.1 µM (active)	3.22
CC1(C)C2CC[C@]1(C)C(=O)N(CCCCN1CCN(c3ccccn3)CC1)C2=O	inactive	15.1
Cc1cccc(NC(=O)Cn2c(=O)n(CCC(=O)NC3CCCC3)c(=O)c3ccccc32)c1	inactive	–
CCc1c(C)nc(N)n2c(SCC(=O)Nc3ccccc3OC)nnc12	inactive	6.92
COc1ccc(Cc2c(C)nc(N)nc2Cl)cc1	inactive	9.54
CN(C(=O)c1cccnc1)c1nnc(-c2cccnc2)s1	inactive	-7.8
COc1ccc(-c2ccc(SCC(=O)N3c4ccccc4CC3C)nn2)cc1OC (centres undefined)	inactive	–
COC(=O)c1sccc1NS(=O)(=O)c1ccccc1[N+](=O)[O-]	inactive	-10.5
COc1ccc(NC(=O)CN(C)C(=O)/C=C/c2ccc(OCc3ccccc3)cc2)cc1	0.731 µM (active)	-11.8
CCNc1nc(NCC)n2c(SCC(=O)O)nnc2n1	29.1 µM (active)	-12
Cc1ccccc1CN1CCC(n2nccc2NC(=O)CCOc2ccccc2)CC1	inactive	–
COc1ccc(S(=O)(=O)Nc2cccc(-n3cnnn3)c2)cc1	inactive	-4.25
CCc1ccc(NC(=O)[C@H](Cc2ccccc2)NC(=O)C2CCN(C(=O)[C@@H](N)CC(C)C)CC2)cc1	inactive	18

Structure (SMILES)	Potency	cell number change [%]
CC1(C)CC(N2CCN(C(c3ccccc3)c3ccccc3)CC2)=CC(=[N+]2CCCCC2)C1	2.06 µM (active)	-24.2
CCc1c(C)sc(NC(=O)C2CC2)c1C(=O)OC(C)C	1.3 µM (active)	-47.8
Cc1nc2nc[nH]n2c(=O)c1CCOC(=O)c1ccccc1F	inactive	-14.3
Cc1nc(Cl)sc1C(=O)Nc1ccccc1Cl	inactive	-11.3
COc1ccc(Cl)cc1NC(=O)CCNC(=O)OCc1ccccc1	7.31 µM (active)	-13.6
COc1ccc(C)cc1NC(=O)CCCN1C(=S)NC(C)(C)CC1C (centres undefined)	inactive	-1.97
CCC(C)c1ccc(S(=O)(=O)Nc2cccnc2)cc1 (centres undefined)	inactive	-23.6
Cc1cc(C)cc(-c2nnc(SCC(=O)NC3CC3)o2)c1	inactive	9.78
Cc1ccc(NC(=O)c2sc3nc4c(c(-c5ccco5)c3c2N)CCC4)cc1	inactive	-11.1
Cc1cccn2c(=O)c3cc(C(=O)NCCc4ccccc4)sc3nc12	inactive	-15.4
Cc1cc(C)n2nc(C(=O)OCC(=O)NNC(=O)c3ccc(Cl)cc3)nc2n1	inactive	-14.4
O=c1[nH]c(C2CCCN(S(=O)(=O)c3ccccc3)C2)nc2c1nnn2Cc1cccc(Cl)c1 (centres undefined)	2.59 µM (active)	7.14
CC1CCCCC1NC(=O)CN1C(=O)NC(Cc2ccccc2)(Cc2ccccc2)C1=O (centres undefined)	inactive	27.7
CCOc1ccc(-n2ccc(=O)c(C(=O)Nc3ccc(S(=O)(=O)Nc4nccs4)cc3)n2)cc1	inactive	-6.87
O=C(Cc1c(Cl)cccc1Cl)Nc1ccc(S(=O)(=O)Nc2ncccn2)cc1	inactive	17.5
O=C(Nc1ccc(Cl)cc1)C1CCCC1	inactive	-15.4
Cc1ccc(C)c(SCC(=O)NCc2ccco2)c1	inactive	-4.84
COc1cccc(NS(=O)(=O)c2ccc3c(c2)N(C(C)=O)CCS3)c1	inactive	–
Cc1cc(SC(C)C(=O)Nc2c(C)n(C)n(-c3ccccc3)c2=O)nc2ccccc12 (centres undefined)	inactive	-14.4

Structure (SMILES)	Potency	cell number change [%]
Cc1ncoc1C(=O)N1CCCC(C(=O)c2cccc3ccccc23)C1 (centres undefined)	inactive	6.72
FC(F)(F)c1cccc(NC(=S)NCC(c2cccnc2)N2CCOCC2)c1 (centres undefined)	inactive	-6.8
CC(=O)N1N=C(c2ccc(NS(=O)(=O)c3ccccc3)cc2)CC1c1ccco1 (centres undefined)	9.2 µM (active)	-11.6
CCc1c(C)nc(N2CCN(c3ccccc3F)CC2)[nH]c1=O	inactive	15.2
Cc1cc(Nc2c(C)n(C)n(-c3ccccc3)c2=O)c2ccccc2n1	inactive	-23.8
Cc1cccc(NC(=O)/C=C/c2ccc([N+](=O)[O-])s2)c1	20.6 µM (active)	-28.2
O=C(COC(=O)c1cccc(S(=O)(=O)N2CCOCC2)c1)Nc1ncc(C(F)(F)F)cc1Cl	23.1 µM (active)	-11.5
Cn1nc(C(=O)Nc2nc(-c3ccccn3)cs2)c2ccccc2c1=O	inactive	-20.7
COc1cccc(NC(=O)CN(C)C(=O)c2cn(-c3ccccc3)nc2-c2cccnc2)c1	inactive	-3.75
O=C(O)CC(Cc1ccc(Br)cc1)C(=O)O (centres undefined)	inactive	-24.7
COC(=O)NNC(=O)c1ccccc1OC	inactive	-18.2
Cc1ccc(NC(=S)N2CCC(N(C)CC3CCCO3)CC2)cc1 (centres undefined)	inactive	14.9
CCCCC(=O)Nc1ccc(C(=O)N2CCN(C)CC2)cc1	inactive	–
Cc1ccc(CNC(=O)C2CCN(c3nnc(N4CCCC4=O)s3)CC2)cc1	inactive	24.8
CC(C)COc1ccc(C/C(N)=N/n2cnnc2)cc1	20.6 µM (active)	-24.2
O=C(O)CCn1c(=S)oc2ccccc21	inactive	2.74
O=C(NCc1cccc(Cl)c1)C1CCC(=O)N(CCCN2CCCC2=O)C1 (centres undefined)	1.84 µM (active)	15.8
COc1ccc(NC(=O)CN2CCC(C(=O)c3ccc(F)cc3)CC2)c(OC)c1	inactive	-0.87
Fc1cccc(COc2ccccc2CNc2ccccc2)c1	inactive	-10
